# JMJD2A Tudor = inhibitors of human JMJD2A Tudor domain; O75164; AlphaScreen JMJD2A-Tudor / H3K4me3 peptide binding; Potency, µM (titrated, usually from 114 µM), inactives show at the top dose activity change, negative = inhibition, actives largely listed as inhibitors; 4.4% of 390,000 active; note: potency is the fitted concentration of half-maximal effect; % is set by controls: 0 for no effect and ±100 for the full control effect; nearly all actives have a fitted effect of over 50% in size
# G9a inh = blocks human histone lysine methyltransferase G9a; Q96KQ7; G9a H3K9 monomethylation, AlphaScreen, 2 h; Potency, µM (highest dose often 102 µM), inactives show at the highest dose activity, negative = inhibition, most hits filed as inhibitors; 8.8% of 350,000 active; note: potency is the fitted concentration of half-maximal effect; % is set by controls: 0 for no effect and ±100 for the full control effect; nearly all actives have a fitted effect of over 75% in size
# Target sequence (Q96KQ7 913-1193 limits assumed): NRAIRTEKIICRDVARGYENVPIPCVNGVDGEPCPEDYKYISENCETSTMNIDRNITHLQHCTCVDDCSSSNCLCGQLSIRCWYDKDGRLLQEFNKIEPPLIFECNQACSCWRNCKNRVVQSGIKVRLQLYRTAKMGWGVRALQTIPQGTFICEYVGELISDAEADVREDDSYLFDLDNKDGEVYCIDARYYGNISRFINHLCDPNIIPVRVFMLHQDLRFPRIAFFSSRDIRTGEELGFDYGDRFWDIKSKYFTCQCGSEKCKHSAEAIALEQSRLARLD
#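 AlphaScreen detection with an anti-monomethyl H3K9 antibody quantified product after a 2 h room-temperature reaction containing 500 nM biotinylated H3K9 peptide, 20 µM SAM and 20 nM enzyme, which had been preincubated 15 min with compound.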
# CtBP-E1A inh = inhibitors of CtBP/E1A interaction; AlphaScreen GST-E1A/His-CtBP binding, 1536-well; stronger effect = lower value; 0.49% of 340,000 active; AID 651724; activity change, % (concentration not given with the values); in the data active = activity change below about -65%; inconclusive = mostly about -30% to -63%; note: % is set by controls: 0 for no effect and ±100 for the full control effect
#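 Homogeneous bead-based format: GST-tagged E1A captured on glutathione donor beads, His-tagged CtBP on nickel acceptor beads; compounds precede bead addition by 2 h at 37 °C.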
# BAZ2B inh = inhibitors of human BAZ2B bromodomain | Q9UIF8 | AlphaScreen BAZ2B-H3K14Ac peptide displacement | Potency, µM (top dose mostly 114 µM), for the others: top-dose activity change, negative = inhibition, usual class: inhibitors | 4.4% of 360,000 active | AID 504333; note: potency is the fitted concentration of half-maximal effect; % is set by controls: 0 for no effect and ±100 for the full control effect; nearly all actives have a fitted effect of over 60% in size
#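 AlphaScreen luminescence quantifies BAZ2B engagement of H3K14Ac peptide; the protein and biotinylated peptide are both at 50 nM final, buffer PBS pH 7.4 with 0.01% Tween-20, all steps at room temperature.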
# HP1b binding inh = blocks HP1-beta chromodomain binding to methylated histone tails. AlphaScreen HP1-beta / biotin-H3K9me3 peptide binding. 0.56% of 390,000 active. P83916. Potency, µM (top dose mostly 114 µM), inactives show top-dose activity change, negative = inhibition, most hits filed as inhibitors; note: potency is the fitted concentration of half-maximal effect; nearly all actives have a fitted effect of over 70% in size
# Target sequence (P83916 whole entry, looked up): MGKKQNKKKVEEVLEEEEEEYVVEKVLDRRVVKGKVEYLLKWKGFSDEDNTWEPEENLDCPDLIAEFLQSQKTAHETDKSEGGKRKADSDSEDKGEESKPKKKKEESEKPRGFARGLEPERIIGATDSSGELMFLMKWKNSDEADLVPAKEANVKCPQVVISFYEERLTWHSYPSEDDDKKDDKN
#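 AlphaScreen: HP1-beta (50 nM) preformed 30 min with biotin-H3(1-18)K9me3 peptide (50 nM) in PBS pH 7.4, 0.01% Tween-20. Compound added for 30 min at RT, then streptavidin donor/nickel chelate acceptor beads (10 ug/mL) for 30 min.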
# Six1-Eya2 blk = Six1/Eya2 interaction inhibition; Q15475+O00167; AlphaScreen GST-Six1/His-Eya2 binding, biochemical; stronger effect = lower value; activity change, % (concentration not given with the values); 0.56% of 360,000 active; AID 651725; in the data active = activity change below about -65%; inconclusive = mostly about -30% to -63%; note: % is set by controls: 0 for no effect and ±100 for the full control effect
#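 Homogeneous AlphaScreen proximity assay pairing GST-Six1 with His-tagged Eya2 (added as 5X mix: 250 nM and 500 nM) in 50 mM Tris pH 8.0, 300 mM NaCl, 1 mM TCEP. Glutathione donor and nickel acceptor beads; 1 h, 37 °C, dark.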
# Active calls of the source: *; ? = inconclusive; nt = no result given; ! = not active in a repeat; [ ] = another dose, or the depositor's remark. This is a sample that favours compounds with a hit; in the whole collection about 10% have one here. Unless noted, calls come from the whole dose curve; as a rule, active = well fitted inhibition curve with a large enough effect; inconclusive = small, poorly fitted or top-dose-only effect; inactive = no such curve, though single readings can be large or run the other way.
SMILES,JMJD2A Tudor,G9a inh,CtBP-E1A inh,BAZ2B inh,HP1b binding inh,Six1-Eya2 blk
COc1ccc([C@@H]2Sc3ccccc3N(CCN(C)C)C(=O)[C@@H]2OC(C)=O)cc1,-3%,3.2µM*!,1,-31%,23%,-1
CCCC(c1nnnn1CC1CCCO1)N1CCN(c2ccccc2)CC1 (centres undefined),-1%,56µM*,6,?,42%,1
CSCC[C@@H](C(=O)NCc1cccs1)N1Cc2ccccc2C1=O,-23%,50µM*,6,-9%,8%,-2
CCOc1ccc(/C=N/OCC(=O)NCc2ccc3c(c2)OCO3)cc1OC,-15%,40µM*,-2,2%,14%,6
CCOC(=O)/C=C1\SCC(=O)N1CC(=O)Nc1cccc(F)c1,9%[57.1 µM],-1%,4,-19%,43%,-1
CCOC(=O)c1c(C)[nH]c(CCC(=O)Nc2cc(Cl)ccc2OC)c1C,-15%,-37%[59 µM],nt,-11%,14%[57 µM],nt
COC(=O)[C@H](CC(C)C)NC(=O)c1cc2c(cn1)[nH]c1ccccc12,?,7.9µM*,0,-24%,?,-10
COc1cc(NC(=S)N2CCN(C)CC2)c(OC)cc1Cl,1%,40µM*,6,-19%,12%,-4
O=C(CCc1ccccc1)Nc1cccnc1,-10%,18%,9,-8%,31%,7
CCCNC(=S)N1CCN(CC)CC1,1.8µM*,10µM*,6,50µM*,-53%,14
CCN(CCCNC(=O)c1cc2cc3cc(C)ccc3nc2s1)c1cccc(C)c1,?,-44%[59 µM],nt,-30%,-4%[57 µM],nt
COc1ccc(OCC(=O)NC2CCCCCCC2)cc1,-1%,4%,12,3%,41%,1
O=c1[nH]cc(N=Cc2cc([N+](=O)[O-])ccc2O)c(=O)[nH]1,nt,nt,nt,-2%,nt,nt
CCc1ccc(NC(=O)Cn2nnc(-c3ccccc3N)n2)cc1,-8%,7%[59 µM],nt,-1%,29%,nt
CSCC[C@H](NC(=O)[C@@H]1Cc2ccccc2CN1)C(=O)Nc1ccc2c(c1)OCCO2,-34%,50µM*,-7,?,31%,-18
COc1ccc(Cl)cc1NC(=O)CN(C(=O)c1ccco1)C1CCCCC1,-13%,-5%[59 µM],-1,nt,20%,-8
CCNC(=O)CC1S/C(=N/N=C(\C)c2ccccc2)NC1=O (centres undefined),?,47%,nt,-25%,20%,3
Cc1cccc(Cl)c1OCCCN1CCOCC1,1.6µM*,10µM*,-2,?,?,-11
Cc1cccc(OCC(=O)Nc2ccccc2OCc2cc(=O)n3cc(C)ccc3n2)c1,6%,-6%[59 µM],nt,2%,33%[57 µM],nt
CCc1nc(SCC(=O)O)c(C#N)c2c1CCCC2,2%[57.1 µM],1%,2,-9%,45%,-1
COC(=O)[C@@]1(Cc2ccc(F)cc2)[C@H]2c3cc(C(=O)N4CCCC4)n(CCc4c[nH]c5ccc(OC)cc45)c3C[C@H]2CN1C(=O)c1ccccc1,nt,40µM*,nt,?,nt,nt
O=C1C=CC(=Nc2ccc(F)cc2)O1,45µM*,nt,1,nt,22µM*,-5
COc1ccc(OC)c(CCNC(=O)c2cc3c(s2)-c2c(C)cccc2OC3)c1,19%,20%[59 µM],nt,9%,68%,nt
C/C(=N\NC(=O)c1nnn(-c2nonc2N)c1CN1CCC(C)CC1)c1ccc(Br)cc1,nt,nt,0,nt,nt,-1
CCn1c(N2CCN(CC(=O)c3c(C)n(C)c4ccccc34)CC2)nc2c1c(=O)[nH]c(=O)n2C,-22%,?,5,-6%,27%,0
SMILES,JMJD2A Tudor,G9a inh,CtBP-E1A inh,BAZ2B inh,HP1b binding inh,Six1-Eya2 blk
Cc1ccc(NC(=S)N(C)N)cc1Cl,3%,32µM*,2,?,59%,-1
Cc1ccc(SC(C)C(=O)Nc2ncn[nH]2)cc1 (centres undefined),-22%,?,-11,56µM*,41%,-15
C=CC1=C(C(=O)O)N2C(=O)[C@@H](NC(=O)C(N=O)c3csc(N)n3)[C@H]2SC1 (some centres undefined),nt,1%[59 µM],nt,nt,nt,nt
O=C(Nc1ccccn1)c1cc(-c2cccc(Cl)c2)nc2ccccc12,-22%,6%[59 µM],1,-7%,23%,-4
CCSC1=C(C#N)C(c2cccc(OC)c2)CC(=O)N1 (centres undefined),-18%,?,0,-1%,20%,6
O=C(N/N=C/c1cc2cc3c(cc2nc1Cl)OCO3)c1ccncc1,-16%,?,nt,-26%,85%,-4
CCOC(=O)c1ccc(S(=O)(=O)Nc2cc(C(=O)O)ccc2Cl)cc1,-20%,7.9µM*,9,-15%,10%,5
CC(C)c1nnc(NC(=O)c2ccc3c(c2)OCO3)s1,9%,-44%,9,-18%,20%,5
COc1ccc(-c2nc(CS(=O)CC(=O)NCCC3=CCCCC3)c(C)o2)cc1 (centres undefined),-19%,79µM*,24,-2%,57%,13
O=C1/C(=C/c2c[nH]c3ccccc23)CCC/C1=C\c1c[nH]c2ccccc12,-24%,?,0,?,2%,-11
O=C(NCc1cccc(Cl)c1)C1CCC(=O)N(CCCN2CCCC2=O)C1 (centres undefined),-1%,4%,5,-3%,35%,0
COc1ccc(C(=O)N2CCC[C@@]3(CCN(CC(C)C)C3)C2)cc1,nt,2%[12.7 µM],nt,nt,nt,nt
Cn1c(SCc2ccccc2F)nnc1-c1ccccn1,-5%,-7%,nt,56µM*,32%,-7
O=C(NCc1ccccc1)/C(=C/c1ccco1)NC(=O)c1ccco1,1%,35µM*,2,-2%,19%,1
CCc1ccccc1N1CC(c2nc3ccccc3n2Cc2cccc(C)c2)CC1=O (centres undefined),-33%,1µM*,nt,-23%,8%,nt
O=C(CSc1ccccc1)NC1CC1,nt,nt,-5,nt,nt,3
Oc1ccc(-c2nc(=S)[nH][nH]2)cc1,5µM*,1.3µM*,4,-18%,-32%,5
Cc1ccc2c(c1)c(C)c(C)n2CC(O)Cn1nc(C)cc1C (centres undefined),?,45µM*,-16,-51%,-24%,-4
CN(CC(=O)Nc1ccc(N2CCOCC2)cc1)CC(=O)Nc1ccc(Cl)cc1[N+](=O)[O-],?,56µM*,-7,56µM*,?,-24

# High-throughput results as filed in PubChem BioAssay.
